Compound activity from PubChem.
D2 ag-1 – human D2 receptor agonism in beta-arrestin assay; P14416; DiscoveRx PathHunter D2 beta-arrestin, luminescence, 90 min; 100% = 57 uM dopamine signal; activation, % (no concentration beside the values); hit rate 0.084% among 360,000; in the data active = activation above about 40%
Target sequence (P14416 whole entry, looked up): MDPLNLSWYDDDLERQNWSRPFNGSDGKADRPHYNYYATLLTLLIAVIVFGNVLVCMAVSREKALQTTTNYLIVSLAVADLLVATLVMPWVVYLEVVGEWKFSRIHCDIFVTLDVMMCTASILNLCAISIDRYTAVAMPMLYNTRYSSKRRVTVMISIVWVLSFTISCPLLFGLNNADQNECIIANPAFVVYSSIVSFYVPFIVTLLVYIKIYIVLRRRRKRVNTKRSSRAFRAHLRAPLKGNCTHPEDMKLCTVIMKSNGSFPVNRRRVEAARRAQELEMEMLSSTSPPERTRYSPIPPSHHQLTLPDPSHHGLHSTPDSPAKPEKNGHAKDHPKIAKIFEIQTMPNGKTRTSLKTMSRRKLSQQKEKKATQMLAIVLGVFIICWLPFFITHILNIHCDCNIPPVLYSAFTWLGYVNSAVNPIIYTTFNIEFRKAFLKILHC
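DiscoveRx PathHunter D2 beta-arrestin cells (2,100/well) attached overnight, then compound-stimulated 90 min at 37 C in HBSS/10 mM HEPES/0.1% Tween-20 buffer; beta-galactosidase complementation read by luminescence after 1 h at ambient temperature. Dopamine 57 uM final (EC100) as control.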
D2 PAM-1 – human D2 receptor positive allosteric modulation; DiscoveRx D2 beta-arrestin cells, luminescence, 90 min; 100% = 57 uM dopamine signal; potentiation, % (concentration not given with the values); hit rate 0.23% among 360,000; in the data active = potentiation above about 50%
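D2 cells co-treated with compound plus 50 nM dopamine (EC20) for 90 min at 37 deg C to detect potentiation. Beta-arrestin recruitment was read as enzyme-fragment luminescence after 1 h at ambient temperature. Full response was set by 57 uM dopamine.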
D2 antag – D2 dopamine receptor (human) antagonism; P14416; HEK293 TREx D2 cells, calcium flux, dopamine EC80; inhibition, % at 10 µM; hit rate 2% among 340,000; AID 485344; in the data active = inhibition above about 30%; inactive = below that, where a call was filed; also: 0% is about no effect
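Calcium mobilization kinetics were recorded at 1 s intervals in tetracycline-induced HEK293 T-REx D2 cells, first for 180 s after compound addition and then 180 s after EC80 dopamine.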
D2 ag-2 – agonists of human D2 dopamine receptor. P14416. HEK293 T-REx D2 cells, calcium flux agonist mode. activation, % at 2 µM. hit rate 0.53% among 340,000;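 active = activation over 3 SD above normal in the single-dose calcium agonist read, cut at about 30% in these data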; also: 0% is about no effect
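Tetracycline-induced HEK293 T-REx cells with force-coupled D2 receptor, plated overnight at 30 C, loaded with no-wash calcium dye. After a 10 s baseline, compound was pin-added and calcium flux read kinetically for 180 s; calcium rises flagged agonists.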
D2 PAM-2 – D2 dopamine receptor (human) potentiation | P14416 | HEK293 T-REx D2, calcium flux, EC20 dopamine potentiation | potentiation, % at 10 µM | hit rate 0.34% among 340,000;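 active = potentiation over 3 SD above the plate norm, cut at about 30% in these data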; also: 0% is about no effect
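Calcium flux readout, no-wash dye, 1 read/s. Inducible HEK293 Trex D2 line, overnight 30 C. Compound alone 180 s (agonist flags), then EC20 dopamine, another 180 s to score potentiation.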
An asterisk follows results filed as active; ! = a repeat was not active. Only some compounds are listed: those with a hit (about 2.4% of all), similar ones and a draw of the others.

`CCOC(=O)c1c(S(=O)(=O)NCC2CCN(CCc3cccs3)CC2)c(C)n(C)c1C` gave D2 ag-1 -4, D2 PAM-1 -60, D2 antag 43*, D2 ag-2 0 and D2 PAM-2 -21.
`O=C(CC1SC(N2CCOCC2)=NC1=O)Nc1ccc(Cl)cc1` (stereo not drawn) gave D2 ag-1 -4, D2 PAM-1 -38, D2 antag 58*, D2 ag-2 0 and D2 PAM-2 -25.
Screening O=C1c2cccc3c(N4CCCCC4)ccc(c23)C(=O)N1c1ccccn1 returned D2 ag-1 -3, D2 PAM-1 -4, D2 antag -5, D2 ag-2 37* and D2 PAM-2 0.
For Cc1csc(NC(=O)C2CCCN(S(=O)(=O)c3ccc(Br)s3)C2)n1 (stereo not drawn) the results were D2 ag-1 -1, D2 PAM-1 -21, D2 antag 38*, D2 ag-2 -1 and D2 PAM-2 -10.
Screening CCOc1ccc(CNC(=O)Cn2nc(C)n3cccc3c2=O)cc1 returned D2 ag-2 -1 and D2 PAM-2 1.
`COc1ccc(OC)c(CCNC(=O)c2cc3cccc4c3n2CC(C)S4)c1` (stereo not drawn) gave D2 ag-2 0 and D2 PAM-2 -1.
CC(C)=CCN1CCC(n2nccc2NC(=O)c2ccccc2Cl)CC1 was read as D2 ag-1 -7, D2 PAM-1 -24, D2 antag 16, D2 ag-2 0 and D2 PAM-2 -17.
Cc1c(Br)c([N+](=O)[O-])nn1CC(=O)NC1CCCCCC1 was read as D2 ag-1 -2, D2 PAM-1 -6, D2 antag 41*, D2 ag-2 -2 and D2 PAM-2 1.
For CN(C)S(=O)(=O)c1cccc(NC(=O)CCNC(=O)Nc2ccccc2)c1 the results were D2 ag-1 -1 and D2 PAM-1 -4.
`CCOC(=O)c1cnc(-n2nc(C)cc2C)nc1Nc1ccccc1OC` gave D2 antag 6, D2 ag-2 0 and D2 PAM-2 9.
`O=C(NCc1cccs1)c1ccc(CSc2nc3ccncc3n2Cc2ccccc2F)cc1` gave D2 ag-2 -1 and D2 PAM-2 18.
Screening Cc1ccc(CNC(=O)CSc2ncc(S(=O)(=O)c3ccc(C)c(Cl)c3)c(=O)[nH]2)cc1 returned D2 ag-2 0 and D2 PAM-2 6.
Cc1ccc(S(=O)(=O)N(C)C)cc1NC(=O)C1CCCN(C(=O)c2ccc(Cl)cc2)C1 (stereo not drawn) was read as D2 ag-1 -3, D2 PAM-1 -2, D2 antag 31*, D2 ag-2 0 and D2 PAM-2 -1.
CCCCC(=O)N(C)c1c(CC)nc2c(OCCOc3ccccc3)cccn12 was read as D2 ag-1 2 and D2 PAM-1 -10.
For Cc1cccc(CCNC(=O)C2CCN(S(=O)(=O)c3c(C)nn(C)c3C)CC2)c1 the results were D2 ag-1 -2, D2 PAM-1 9, D2 antag 32*, D2 ag-2 0 and D2 PAM-2 -11.
Screening CN(CCCNC(=O)c1ccc(/C=N/O)nc1)CCCN(C)Cc1ccccc1 returned D2 ag-1 1, D2 PAM-1 8, D2 antag 6, D2 ag-2 0 and D2 PAM-2 -9.
For COc1ccc(C2CCCN2C(=O)c2cccs2)cc1 (stereo not drawn) the results were D2 ag-1 -5, D2 PAM-1 -8, D2 antag 78*, D2 ag-2 0 and D2 PAM-2 -14.
For CCCCN1CCNC[C@@H]1Cc1ccccc1 the results were D2 ag-1 -5, D2 PAM-1 -11, D2 antag 2, D2 ag-2 0 and D2 PAM-2 -11.
Screening Clc1ccccc1Cn1nnc2c(N3CCCC3)ncnc21 returned D2 ag-1 1, D2 PAM-1 7, D2 antag 7, D2 ag-2 0 and D2 PAM-2 5.
`COc1ccc(CCN(C)C(=O)C2CCN(Cc3ccc(C)cc3)CC2)cc1OC` gave D2 ag-1 1, D2 PAM-1 -21, D2 antag 47*, D2 ag-2 0 and D2 PAM-2 -23.
For Cc1ccc(-c2[nH]c(-c3ccc(Cl)cc3)nc2SCC(=O)NCC2CCCO2)cc1 (stereo not drawn) the results were D2 ag-1 -2, D2 PAM-1 -11, D2 antag 61*, D2 ag-2 4 and D2 PAM-2 -20.
Screening C=CCn1c(O)c(C(CC)=NCc2cccnc2)c(=O)[nH]c1=O returned D2 ag-1 -4, D2 PAM-1 4, D2 antag 42*, D2 ag-2 0 and D2 PAM-2 6.
Screening CCN(CC)CCCNC(=O)c1cc2c(-c3cccc(OC)c3)nn(C)c2s1 returned D2 ag-1 0, D2 PAM-1 -49, D2 antag -28, D2 ag-2 0 and D2 PAM-2 -2.
`COc1ccc(-c2cc(C(=O)NC(C)c3ccccc3)c3cc(C(C)C)ccc3n2)cc1` (stereo not drawn) gave D2 ag-2 0 and D2 PAM-2 0.
O=C(/C=C/Nc1ccc(F)cc1)c1ccc(Oc2ncccn2)cc1 was read as D2 ag-1 -3, D2 PAM-1 -8, D2 antag 34*, D2 ag-2 0 and D2 PAM-2 2.
For CCOC(=O)C1CCN(C(=O)CN(c2ccc3c(c2)OCO3)S(C)(=O)=O)CC1 the results were D2 ag-1 -2, D2 PAM-1 -16, D2 antag 45*, D2 ag-2 1 and D2 PAM-2 1.
`CSc1ccc(CCNC(=O)Cn2ncc3c(=O)oc4ccccc4c32)cc1` gave D2 ag-2 0 and D2 PAM-2 -19.
For CCOc1ccc(OCCN(C)Cc2ccccc2)cc1 the results were D2 ag-1 0, D2 PAM-1 -24, D2 antag 10, D2 ag-2 1 and D2 PAM-2 -5.
`CC1CCC(NC(=O)c2ccc(-n3cncn3)c([N+](=O)[O-])c2)CC1` (stereo not drawn) gave D2 ag-1 -4, D2 PAM-1 27, D2 antag 36*, D2 ag-2 1 and D2 PAM-2 -7.
`COCc1nnc(NC(=O)C2CC(=O)N(CCc3ccc(F)cc3)C2)s1` (stereo not drawn) gave D2 ag-1 -3, D2 PAM-1 -7, D2 antag 30*, D2 ag-2 1 and D2 PAM-2 -7.
For Cc1ccc(CC(=O)NCc2nc(-c3cccc(C)c3)no2)cc1 the results were D2 ag-2 -1 and D2 PAM-2 -7.
Screening C=CCNCCCCOc1c(Cl)cc(C)cc1Br returned D2 ag-1 -2, D2 PAM-1 -5, D2 antag -10, D2 ag-2 0 and D2 PAM-2 -7.
